Experimental data published in PubChem BioAssay (NCATS).
Records with an inconclusive call do not appear. The source made the active and inactive calls. Unless noted, the call rests on the fitted dose curve; in most records, active means well fitted curve in the direction sought with a large enough effect; inconclusive means small, poorly fitted or top-dose-only effect, or another doubt; inactive means no such curve, though single readings can be large; an effect the other way counts as inactive or inconclusive.

Legend:
[1] = High Content Imaging Cell-Based qHTS for Inhibitors of the mTORC1 Signaling Pathway in MEF Cells (AID 2667); details: series mostly up to 38.3 µM;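 further: Tsc2-/- p53-/- MEFs stably re-expressing wild-type Tsc2 exposed 24 h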
In short: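 Immunofluorescence for rpS6 phosphorylation in MEFs of Tsc2-/-, p53-/- background rescued with WT Tsc2. Compound exposure lasted 24 hrs. Inhibition was scored against rapamycin-treated control wells.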

[2] = Cytometry Cell-Based qHTS for Inhibitors of the mTORC1 Signaling Pathway in MEF cells (AID 2668); details: mTORC1 pathway readout; series mostly up to 38.3 µM;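 further: Tsc2-/- p53-/- mouse embryonic fibroblasts stably re-expressing wild-type Tsc2; percent cells positive for phospho-rpS6 Ser235/236 relative to propidium iodide stain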
In short: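 WT MEFs (Tsc2-/-, p53-/- stably re-expressing WT Tsc2) in DMEM + 10% FBS received compounds 24 hrs after plating, for 24 hrs at 37 degree Celsius. Fixed cells stained with Alexa-488 anti-phospho-rpS6 Ser235/236 and propidium iodide; laser-scanning cytometry read-out.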

[3] = Validation screen for small molecules that induce DNA re-replication in MCF 10A normal breast cells (AID 463097); details: MCF 10A cells, DNA re-replication phenotype imaging; series mostly up to 46.1 µM; further: nearly all actives have a fitted effect of over 60% in size
In short: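 Readout: Hoechst nuclear fluorescence intensity, 405 ex / 500-530 em, by scanning plate imager; re-replication scored as increase in nuclei with elevated DNA content. Cells exposed to compound 48 hr, 37 C, 5% CO2 beforehand.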

[4] = biological target: Ubiquitin carboxyl-terminal hydrolase 2 (Homo sapiens) (UniProt O75604); experiment: qHTS Validation Assay for Inhibitors of Ubiquitin-specific Protease USP2a Using CHOP2 as the Reporter (AID 463106); details: USP2a cleavage of CHOP2 reporter, enzymatic; series mostly up to 38.3 µM; further: potency means the concentration at half of the fitted maximal effect
Ubiquitin carboxyl-terminal hydrolase 2 (Homo sapiens), sequence (O75604 whole entry, looked up): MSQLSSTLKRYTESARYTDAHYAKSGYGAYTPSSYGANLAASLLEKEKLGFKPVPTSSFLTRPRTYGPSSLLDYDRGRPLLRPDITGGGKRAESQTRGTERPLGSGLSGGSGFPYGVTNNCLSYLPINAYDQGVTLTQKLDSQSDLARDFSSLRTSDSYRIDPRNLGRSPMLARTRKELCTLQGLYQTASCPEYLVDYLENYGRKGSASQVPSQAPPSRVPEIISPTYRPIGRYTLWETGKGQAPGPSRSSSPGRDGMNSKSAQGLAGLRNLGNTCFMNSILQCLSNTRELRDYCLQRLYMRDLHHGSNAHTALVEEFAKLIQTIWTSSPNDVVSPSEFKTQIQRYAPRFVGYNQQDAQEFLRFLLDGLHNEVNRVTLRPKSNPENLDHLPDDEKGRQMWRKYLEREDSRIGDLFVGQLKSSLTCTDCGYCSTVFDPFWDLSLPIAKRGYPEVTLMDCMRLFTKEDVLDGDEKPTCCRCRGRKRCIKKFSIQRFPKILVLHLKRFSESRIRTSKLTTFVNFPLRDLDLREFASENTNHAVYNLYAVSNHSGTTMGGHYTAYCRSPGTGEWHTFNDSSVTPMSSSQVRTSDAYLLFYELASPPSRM
In short: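 10nM USP2 core + cpd, 30min RT; add 25nM Ub-CHOP2/25nM substrate; 60min RT; FI 485/531nm. Buffer Tris pH 8.0, CaCl2, BME, CHAPS. Norm. to NEM = 100% inhibition; time-zero read flags fluorescent artifacts.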

[5] = biological target: DNA polymerase III PolC-type (Bacillus subtilis (strain 168)) (UniProt P13267); experiment: qHTS Validation Assay for the Inhibitors of DNA Replication in Gram-Positive Bacteria (AID 485295); details: Gram-positive bacterial DNA replication assay; series mostly up to 57.1 µM; further: potency means the concentration at half of the fitted maximal effect
DNA polymerase III PolC-type (Bacillus subtilis (strain 168)), sequence (P13267 whole entry, looked up): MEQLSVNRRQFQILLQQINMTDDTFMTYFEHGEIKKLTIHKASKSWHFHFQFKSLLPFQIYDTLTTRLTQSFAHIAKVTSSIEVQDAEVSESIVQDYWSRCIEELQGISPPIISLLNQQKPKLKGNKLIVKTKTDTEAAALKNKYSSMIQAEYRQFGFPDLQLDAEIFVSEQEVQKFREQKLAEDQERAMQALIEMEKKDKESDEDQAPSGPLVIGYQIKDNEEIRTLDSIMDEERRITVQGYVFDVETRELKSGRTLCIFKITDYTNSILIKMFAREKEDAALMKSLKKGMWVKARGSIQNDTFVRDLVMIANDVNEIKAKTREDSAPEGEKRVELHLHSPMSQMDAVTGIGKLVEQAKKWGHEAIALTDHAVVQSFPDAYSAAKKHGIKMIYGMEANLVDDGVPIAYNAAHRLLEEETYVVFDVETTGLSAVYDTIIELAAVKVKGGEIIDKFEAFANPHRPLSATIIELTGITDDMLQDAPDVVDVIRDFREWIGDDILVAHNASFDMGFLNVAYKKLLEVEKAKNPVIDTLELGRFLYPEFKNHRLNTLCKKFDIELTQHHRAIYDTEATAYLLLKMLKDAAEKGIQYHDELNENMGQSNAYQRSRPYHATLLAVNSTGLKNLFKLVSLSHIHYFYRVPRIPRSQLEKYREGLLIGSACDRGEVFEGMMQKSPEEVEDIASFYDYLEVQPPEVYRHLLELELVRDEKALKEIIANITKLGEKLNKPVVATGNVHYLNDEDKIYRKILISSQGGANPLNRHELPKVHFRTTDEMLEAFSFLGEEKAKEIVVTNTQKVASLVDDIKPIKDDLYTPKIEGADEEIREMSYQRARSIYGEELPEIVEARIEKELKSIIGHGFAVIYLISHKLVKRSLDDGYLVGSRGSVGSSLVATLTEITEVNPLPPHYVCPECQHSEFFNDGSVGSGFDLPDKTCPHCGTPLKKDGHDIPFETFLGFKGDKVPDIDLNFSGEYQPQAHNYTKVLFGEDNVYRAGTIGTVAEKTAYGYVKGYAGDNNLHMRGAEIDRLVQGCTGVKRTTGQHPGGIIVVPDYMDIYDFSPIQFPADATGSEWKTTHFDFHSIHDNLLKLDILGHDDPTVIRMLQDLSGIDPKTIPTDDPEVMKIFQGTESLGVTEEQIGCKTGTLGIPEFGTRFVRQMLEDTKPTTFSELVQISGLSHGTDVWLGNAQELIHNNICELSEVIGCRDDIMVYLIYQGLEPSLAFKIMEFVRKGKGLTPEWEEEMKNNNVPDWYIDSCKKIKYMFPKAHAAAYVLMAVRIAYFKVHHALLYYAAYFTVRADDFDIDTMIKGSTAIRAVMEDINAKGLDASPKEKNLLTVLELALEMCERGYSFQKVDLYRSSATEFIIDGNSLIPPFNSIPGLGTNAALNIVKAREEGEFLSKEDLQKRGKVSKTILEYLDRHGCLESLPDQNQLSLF
In short: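 Reconstituted B. subtilis holoenzyme (Pol III, beta clamp, SSB, primase) was preincubated with compound at room temperature, then given single-stranded circular M13Gori plus dNTPs and NTPs. EDTA-containing PicoGreen stopped the reaction, and dsDNA product was read by fluorescence.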

[6] = biological target: Tumor susceptibility gene 101 protein (Homo sapiens) (UniProt Q99816); experiment: qHTS Validation Assay for Iinhibitors of HIV-1 Budding by Blocking the Interaction of PTAP/TSG101 (AID 485342; calls by dose curve); details: TSG101-PTAP binding, fluorescence polarization, 4-point titration; series mostly up to 115 µM
Tumor susceptibility gene 101 protein (Homo sapiens), sequence (Q99816 whole entry, looked up, the tested form may be a part): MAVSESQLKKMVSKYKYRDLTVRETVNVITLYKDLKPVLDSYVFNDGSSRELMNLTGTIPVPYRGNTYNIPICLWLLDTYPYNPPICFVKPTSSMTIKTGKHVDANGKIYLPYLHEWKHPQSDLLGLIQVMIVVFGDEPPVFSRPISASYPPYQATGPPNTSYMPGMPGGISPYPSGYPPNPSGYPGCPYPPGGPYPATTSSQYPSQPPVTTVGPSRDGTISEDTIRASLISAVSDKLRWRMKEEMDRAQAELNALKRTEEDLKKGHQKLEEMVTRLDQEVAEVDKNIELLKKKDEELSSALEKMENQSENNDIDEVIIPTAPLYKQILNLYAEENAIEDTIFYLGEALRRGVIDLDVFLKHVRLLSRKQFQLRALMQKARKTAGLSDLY
In short: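 Tsg101 binding domain (10 uM final) in pH 7.5 HEPES/NaCl/Tween 20/EDTA/TCEP buffer was mixed with pin-transferred compounds, then FITC-labeled PTAP peptide (50 nM final) was added; after 20 min at r.t., fluorescence polarization was read.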

[7] = qHTS Validation Assay to Find Inhibitors of Chronic Active B-Cell Receptor Signaling (AID 485345; active means well fitted curve in the direction sought with a large enough effect in the main read-out, with a control signal flat, not every such curve was filed as active); details: ABC-DLBCL cells, chronic BCR signaling reporter, CBG luciferase; series mostly up to 46.1 µM
In short: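 Read-out: ratio of filter-corrected green (IkappaBalpha fusion) to red (native) luciferase signal in doxycycline-induced TMD8 cells after 4 h at 37C. Titration spanned 46 uM–3 nM; Data were normalised to basal cells and 10 uM MG-132 wells.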

[8] = biological target: Beta-2 adrenergic receptor (Homo sapiens) (UniProt P07550); experiment: qHTS validation assay of beta-arrestin-biased ligands of beta2-adrenergic receptor (AID 485366); details: cell-based beta-arrestin recruitment to ADRB2, qHTS; series mostly up to 46.1 µM
Beta-2 adrenergic receptor (Homo sapiens), sequence (P07550 whole entry, looked up): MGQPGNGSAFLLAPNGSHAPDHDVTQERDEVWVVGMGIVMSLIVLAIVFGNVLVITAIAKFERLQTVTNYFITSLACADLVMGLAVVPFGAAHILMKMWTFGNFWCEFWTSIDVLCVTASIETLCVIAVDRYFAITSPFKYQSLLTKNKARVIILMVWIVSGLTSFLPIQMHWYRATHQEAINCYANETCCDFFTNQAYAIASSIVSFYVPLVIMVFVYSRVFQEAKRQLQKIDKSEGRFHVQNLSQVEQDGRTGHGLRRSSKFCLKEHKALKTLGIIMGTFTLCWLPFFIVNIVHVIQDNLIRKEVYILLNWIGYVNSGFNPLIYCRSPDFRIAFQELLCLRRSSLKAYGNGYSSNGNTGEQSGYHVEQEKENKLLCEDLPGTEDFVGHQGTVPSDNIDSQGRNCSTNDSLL
In short: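 Values derive from curve-fitted %Activity of a luminescent beta-arrestin recruitment reporter; compounds tested up to 46 microM on Tango cells for 18 hr at 37 degrees C, 5% CO2.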

[9] = Quantitative high throughput screen for delayed death inhibitors of the malarial parasite plastid, 96 hour incubation (AID 488745); details: Plasmodium falciparum growth; series mostly up to 28.7 µM; further: nearly all actives have a fitted effect of over 70% in size
In short: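 Luciferase-expressing P. falciparum in erythrocytes (2% hematocrit, 0.1% parasitemia) incubated with compound for 96 h at 37 C, 5% CO2, in RPMI 1640 with 0.5% Albumax. Growth inhibition read as decreased luminescence.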

[10] = biological target: ATP-dependent 6-phosphofructokinase (Trypanosoma brucei brucei) (UniProt O15648); experiment: qHTS Validation Assay to Find Inhibitors of T. brucei phosphofructokinase (AID 485368); details: T. brucei PFK enzyme assay, qHTS 7-point titration; series mostly up to 57.5 µM
ATP-dependent 6-phosphofructokinase (Trypanosoma brucei brucei), sequence (O15648 whole entry, looked up): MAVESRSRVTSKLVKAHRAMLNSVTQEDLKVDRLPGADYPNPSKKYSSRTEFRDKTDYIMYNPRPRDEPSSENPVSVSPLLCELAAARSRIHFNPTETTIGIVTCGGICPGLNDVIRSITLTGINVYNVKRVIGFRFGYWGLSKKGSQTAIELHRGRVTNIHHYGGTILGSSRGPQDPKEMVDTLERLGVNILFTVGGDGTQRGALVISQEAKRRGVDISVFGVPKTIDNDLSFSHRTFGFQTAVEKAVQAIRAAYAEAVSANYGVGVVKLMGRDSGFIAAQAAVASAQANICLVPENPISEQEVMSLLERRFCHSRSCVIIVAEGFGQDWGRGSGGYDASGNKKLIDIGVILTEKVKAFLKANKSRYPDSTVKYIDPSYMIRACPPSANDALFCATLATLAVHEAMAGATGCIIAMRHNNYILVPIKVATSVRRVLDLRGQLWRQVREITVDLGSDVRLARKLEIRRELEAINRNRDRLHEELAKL
In short: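 Enzyme reaction in triethanolamine buffer pH 8.0 with 5 mM MgCl2, 0.01% Tween20 and 0.1% BSA; PFK 1.25 nM, F6P 0.5 mM, ATP 0.1 mM, 45 min RT. ADP quantified by ADP-Glo.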

Measured: Potency

CN1[C@@H](CC(=O)c2ccccc2)CCC[C@H]1C[C@H](O)c1ccccc1
not listed: [10]
inactive: all other assays above

CN1CCC[C@H]1c1cccnc1
not listed: [9] | [10]
inactive: all other assays above

C=CC(N)CCC(=O)O (stereo unspecified)
not listed: [10]
inactive: all other assays above

COc1cc2c(CCNC(C)=O)c[nH]c2cc1Cl
not listed: [9] | [10]
inactive: all other assays above

CC1CN(S(=O)(=O)c2cccc3cnccc23)CCN1 (stereo unspecified)
inactive: all assays above

CC(=O)SCC[N+](C)(C)C
not listed: [9]
inactive: all other assays above

O=C(Nc1cccc(C(=O)Nc2ccc(S(=O)(=O)O)c3cc(S(=O)(=O)O)cc(S(=O)(=O)O)c23)c1)Nc1cccc(C(=O)Nc2ccc(S(=O)(=O)O)c3cc(S(=O)(=O)O)cc(S(=O)(=O)O)c23)c1
active: [4] 8.26 µM | [5] 11.9 µM
not listed: [9] | [10]
inactive: all other assays above

CN1C2CCC1CC(OC(=O)C(O)c1ccccc1)C2 (stereo unspecified)
not listed: [8]
inactive: all other assays above

NCCCCC(=O)O
not listed: [10]
inactive: all other assays above

CN(C)CCC(c1ccc(Cl)cc1)c1ccccn1 (stereo unspecified)
not listed: [10]
inactive: all other assays above

O=C(O)[C@@H]1C[C@H](C(=O)O)N1
not listed: [10]
inactive: all other assays above

COc1ccc(/C=C/C(=O)Nc2ccccc2C(=O)O)cc1OC
not listed: [7] | [9] | [10]
inactive: all other assays above

CN(C)C(N)=NCCC[C@H](N)C(=O)O
inactive: all assays above

NCCNC(=O)c1ncsc1-c1cccc(F)c1
not listed: [10]
inactive: all other assays above

O=c1[nH]c2cc(C(F)(F)F)ccc2n1-c1cc(C(F)(F)F)ccc1O
not listed: [7] | [9] | [10]
inactive: all other assays above

CC(C)NC[C@H](O)COc1cccc2[nH]ccc12
not listed: [10]
inactive: all other assays above

O=C(O)CC[C@@H](C(=O)O)N1C(=O)c2ccccc2C1=O
not listed: [9] | [10]
inactive: all other assays above

NCCCCCCCCCCN
not listed: [10]
inactive: all other assays above

Cn1c(=O)c2[nH]c(-c3ccccc3)nc2n(C)c1=O
not listed: [7] | [9] | [10]
inactive: all other assays above

O=c1[nH]c2cc(Cl)c(Cl)cc2[nH]c1=O
not listed: [9] | [10]
inactive: all other assays above

N[C@@H](CC(=O)O)C(=O)O
not listed: [10]
inactive: all other assays above

COc1ccccc1CNCCCCCCNCCCCCCCCNCCCCCCNCc1ccccc1OC
not listed: [9] | [10]
inactive: all other assays above

O=C(O)CC1CCCc2ccccc2C1O (stereo unspecified)
not listed: [9] | [10]
inactive: all other assays above
